Screening data as filed in PubChem BioAssay.
CHOP inhibitor – inhibitors of CHOP promoter induction, primary screen, cell-based, unfolded protein response, luciferase reporter | inhibition, % at 10 µM | CHO-K1 CHOP-promoter luciferase, tunicamycin-induced, 15-18 h | actives 3.8% (n = 220,000);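 active means compounds that reduced the stress-induced luciferase reporter signal by more than about 70% of percent inhibition, limit read from the data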;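 further: 0% = tunicamycin plus vehicle and 100% = wells without tunicamycin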
WT yeast gro inh – growth inhibition of WT strain, primary screen, mitochondrial fusion inhibitor project, WT and mutant strains, chemical genetic; actives 2.1% (n = 190,000); inhibition, % at 10 µM; AID 1362, 2008; mitochondrial fusion phenotypic screen; in the data active means inhibition above about 58%; tested in S. cerevisiae
RAM inhibit – inhibitors of the yeast RAM network, primary screen, dse1pr::URA3 reporter, 5-FOA selection | AID 868, 2007 | inhibition, % at 50 µM | S. cerevisiae dse1pr::URA3 reporter, 5-FOA growth OD615, 2 d; analog-sensitive cbk1-as2 kinase mutant strain | actives 1.8% (n = 190,000);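 active means inhibition above a set limit, 3 SD over mean compound inhibition, cut at about 8.4% in these data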;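 further: 0% = DMSO-only wells with no growth and 100% = 10 µM 1-NA-PP1 full growth; inhibition rescues growth on 5-FOA so higher OD means more RAM inhibition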
Lmaj promast – Leishmania major promastigote growth inhibition, primary screen; Leishmania major promastigotes, resazurin fluorescence viability; inhibition, % at 10 µM; actives 9% (n = 200,000); AID 1063, 2008; in the data active means inhibition above about 50%;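 further: promastigotes grown with compound for 44 hours at 28 °C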
An asterisk follows results filed as active; nt = no result shown. Compounds with a hit are over-represented: about 13% of the library has one in this group of screens.

SMILES	CHOP inhibitor	WT yeast gro inh	RAM inhibit	Lmaj promast
CCCCOc1ccc(CONS(=O)(=O)c2ccc(NC(C)=O)cc2)cc1Cl	68	74*	4	14
COCCCNC(=S)NC1CC2CCCC(C1)N2Cc1ccco1 (configuration not stated)	-6	99*	1	0
O=C(COC(=O)/C=C/c1nc2ccccc2s1)Nc1cccc(Cl)c1Cl	60	7	4	59*
O=C(COc1c(Br)cc(Br)c2cccnc12)N1CCc2ccccc2C1	55	65*	1	-4
COc1ccc(CC(NC(C)=O)C(=O)NC2CCN(c3nnnn3-c3ccccc3)CC2)cc1OC (configuration not stated)	-8	-12	1	-5
COc1ccc(-c2nc(-c3cccc(C)c3)[nH]c(=O)c2C#N)cc1	9	-18	2	11
CC(=O)CCc1oc2c([N+](=O)[O-])cccc2c1-c1ccc(C)o1	43	69*	3	-3
Cc1nn(-c2ccccc2)c(C)c1/C=N/NC(=O)c1cc(C23CC4CC(CC(C4)C2)C3)[nH]n1	42	22	-1	91*
CCC(C)[C@H](NC(=O)NCc1ccc(F)cc1)C(=O)O (some centres not stated)	-5	nt	nt	nt
Cc1ccc(/C=N/Nc2cn[nH]c(=O)n2)o1	-3	6	1	-6
COc1cccc(-c2cc(C(=O)Nc3c(C)nn(Cc4ccccc4)c3C)no2)c1	30	12	1	28
O=C(NC(=S)N1CCCCC1)C12CC3CC(CC(C3)C1)C2	47	nt	2	4
Cc1ccc2oc(=O)cc(/C=C/c3ccccc3)c2c1	76*	10	3	0
O=C(Nc1ccc2c(c1)OCO2)c1cc(C2CC2)on1	-16	10	2	52*
COCCN(C(=S)Nc1cccc(C)c1)C(C)c1cccs1 (configuration not stated)	39	59*	1	2
CCOC(=O)c1c(C)oc2c1c(CN1CCN(C(=O)OCC)CC1)c(O)c1ccccc12	-10	31	1	29
CCCc1cc(NCC2CCCO2)n2c(nc3ccccc32)c1C#N (configuration not stated)	-13	10	0	78*
CCCCOc1ccc(C2C3CN(C(=O)OCC)CC=C3C(C#N)=C(N)C2(C#N)C#N)cc1OC (configuration not stated)	20	62*	4	47
Cc1ccc(-c2cc(C(=O)N/N=C/c3c(C)nn(C)c3C)c3ccccc3n2)cc1C	-5	11	0	82*
CCOC1OC(=O)C(Cl)=C1Nc1ccc(C)cc1 (configuration not stated)	1	1	0	3
COc1ccc(C(c2nnnn2Cc2ccccc2)N2CCN(c3ccccc3)CC2)cc1 (configuration not stated)	10	12	-2	2
O=C(/C=C/c1ccccc1)c1ccc2c3c(cccc13)CC2	-49	9	3	71*
O=C(CC12CC3CC(CC(C3)C1)C2)N1CCN(S(=O)(=O)c2cccs2)CC1	31	-8	3	-1
CC(CCc1ccccc1)NCC(O)c1ccc(O)c(C(N)=O)c1 (configuration not stated)	19	6	1	84*
NC(=S)Nc1cc2ccccc2c2ccccc12	-10	21	0	-5
SMILES	CHOP inhibitor	WT yeast gro inh	RAM inhibit	Lmaj promast
Cc1cc(C)n(-c2ccc(Cl)c(C(=O)Nc3cc(C(F)(F)F)ccc3Cl)n2)n1	16	3	3	0
CCOc1ccc(NC2=NC(C(=O)NCc3ccccc3)CC(=O)N2)cc1 (configuration not stated)	39	-8	0	-4
CCN(CC)S(=O)(=O)c1ccc(NC(=O)c2cc(-c3ccccc3)nc3ccccc23)cc1	38	6	2	2
Cc1cccc2c1c1ccc3c(c1n2C)C(=O)C=CC3=O	78*	nt	nt	nt
O=C(Nc1cccc(Cl)c1)Nc1nnc(CC2=CCCCC2)s1	93*	2	2	-6
COc1ccc2c(c1)c(C(=O)N/N=C/c1ccc(OC)c(OC)c1)c(C)n2C	13	14	4	4
COc1cccc(NC(=O)COC(=O)CNS(=O)(=O)c2c(F)cccc2F)c1	-13	-6	-1	-5
CCOC(=O)c1ccc2nc(NC(C)=O)sc2c1	-2	-7	2	-2
N#C/C(=C\c1cccs1)Sc1nc2ccccc2s1	35	47	9.1*	14
Cc1cc2c(ncn2Cc2ccccc2)c([N+](=O)[O-])c1C	9	24	1	-5
CSc1nc(SCC(=O)NC(c2ccccc2)c2ccccc2)c2c3c(sc2n1)CN(C)CC3	57	22	1	71*
Cc1ccc(-n2c3nc(=O)[nH]c(=O)c-3cc3cc([N+](=O)[O-])ccc32)cc1	30	5	2	95*
Cc1ccc(NC(=S)N2CCC(c3ccccc3)C2)c(Cl)c1 (configuration not stated)	7	42	1	13
CC(=O)c1cc(-c2ccccc2)n(CC(=O)Nc2cccc(C)c2)c1C	9	-2	1	64*
Fc1ccccc1-c1nc(N2CCCCC2)c2ccccc2n1	39	14	-1	35
COc1cc(CNC(C)(C)CO)cc(Br)c1OCc1ccc(Cl)cc1Cl	27	94*	-1	100*
CCOc1ccc(/C=C/c2c([N+](=O)[O-])c(=O)n(C)c(=O)n2C)cc1	14	-12	1	65*
CCN(CC)C1=CC(=[N+]2CCCC2)CC(C)(C)C1	11	-11	2	100*
C=CCN(C(=O)C1=NN(C2CCS(=O)(=O)C2)C(=O)CC1)c1nc(-c2ccc([N+](=O)[O-])cc2)cs1 (configuration not stated)	9	5	6	6
O=C(/C=C/c1cccc2ccccc12)c1ccncc1	30	7	-2	100*
CCN1C(=O)CCC(C(=O)O)C1c1ccc(OC)cc1 (configuration not stated)	-6	nt	nt	nt
S=C(NCc1ccccc1)N1CCN(C2CCCCC2)CC1	6	nt	nt	nt
COc1cc(CN2CCC(CO)(CCOc3ccccc3)CC2)cc(OC)c1OC	5	-2	1	87*
O=C(NCC(c1cccnc1)N1CCN(c2ccccc2)CC1)OCc1ccccc1 (configuration not stated)	-9	11	-1	96*
Cc1nc(C)c(N)c(=O)[nH]1	23	-13	-2	-1
O=C(NC1CCCC1)C(c1ccncc1)N(C(=O)c1csnn1)C1CCCC1 (configuration not stated)	5	-16	0	-5
O=C(Nc1ccccc1)c1cccc(S(=O)(=O)Oc2ccc([N+](=O)[O-])cc2)c1	10	19	10*	2
